Source: PubChem BioAssay (National Center for Advancing Translational Sciences (NCATS))
AmpC nodet inh = AmpC beta-lactamase inhibition, detergent-free assay. AmpC nitrocefin hydrolysis, absorbance 480 nm, no detergent. Potency, µM (titrated, usually from 28.7 µM), inactives show at the top dose activity change, negative = inhibition. hit rate 1.8% among 71,000. AID 585; further: % of control where 0% means no effect
Target sequence (P00811 whole entry, looked up): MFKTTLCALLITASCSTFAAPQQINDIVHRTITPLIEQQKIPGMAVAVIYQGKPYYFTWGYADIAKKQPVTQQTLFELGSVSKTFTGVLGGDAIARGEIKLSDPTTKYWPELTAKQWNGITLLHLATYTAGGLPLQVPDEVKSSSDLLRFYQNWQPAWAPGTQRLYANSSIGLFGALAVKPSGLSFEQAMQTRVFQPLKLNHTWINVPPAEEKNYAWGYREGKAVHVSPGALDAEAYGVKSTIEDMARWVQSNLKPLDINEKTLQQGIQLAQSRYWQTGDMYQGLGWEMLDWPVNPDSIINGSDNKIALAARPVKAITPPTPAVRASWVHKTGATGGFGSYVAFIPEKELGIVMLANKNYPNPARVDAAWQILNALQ
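AmpC, 20 mM phosphate pH 7.0; 15 min cpd preinc, RT; start with nitrocefin (800 uM stock); A480 kinetic read, 20 s intervals, 4 min. No-enzyme wells = negative control.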
AmpC det inh = AmpC beta-lactamase inhibition, detergent assay; P00811; purified AmpC, nitrocefin hydrolysis with detergent; Potency, µM (series often up to 28.7 µM), for inactives: top-dose activity change, negative = inhibition; hit rate 0.09% among 71,000; AID 584; active means well fitted curve in the direction sought with a large enough effect; inconclusive means small, poorly fitted or top-dose-only effect; further: on the % scale 0 is the no-effect control and ±100 the full control effect
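E. coli AmpC (5.3 nM) in 20 mM phosphate pH 7.0 with 0.01% Triton X-100, preincubated 15 min RT with compound; nitrocefin (2 uL of 800 uM stock) hydrolysis followed by 480 nm absorbance every 20 s over 4 min.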
LT uptake inh = anthrax lethal toxin internalization inhibition; Potency, µM (highest dose often 40 µM), for the others: at the highest dose activity change, negative = inhibition, most hits filed as inhibitors; Cells, anthrax lethal toxin internalization, FRET ratio (460/530); hit rate 0.67% among 70,000; further: on the % scale 0 is the no-effect control and ±100 the full control effect; nearly all actives have a fitted effect of over 50% in size
Prx2 Sm inh = inhibitors of Schistosoma mansoni peroxiredoxin 2 | Potency, µM | S. mansoni Prx2 activity coupled to TGR/GSH (TGR is thioredoxin glutathione reductase), NADPH fluorescence loss, qHTS | hit rate 0.07% among 65,000
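Prx2 inhibition was measured as reduced NADPH consumption when electrons flowed from NADPH through TGR and glutathione to Prx2 and H2O2. Plates were read kinetically over 8 min; enzyme reagents were held at 4 deg C during dispensing.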
An asterisk follows results filed as active; ? = inconclusive; . = not tested or not shown; [ ] = dose if it differs, or a comment. An excerpt weighted towards active compounds, which were near 2.4% of everything screened. Unless noted, the call rests on the fitted dose curve. Potency means the concentration at half of the fitted maximal effect.

SMILES	AmpC nodet inh	AmpC det inh	LT uptake inh	Prx2 Sm inh
Cc1ccc(-n2ncc3c(=O)[nH]c(SCC(=O)N4CCN(c5ccccc5)CC4)nc32)cc1	13µM*[single pt active]	5%	-6%	>57
Cc1cccc(C)c1NC(=O)C[N+](C)(C)C	55%	0%	-8%	>57
COC(=O)c1ccc(-c2nc(-c3ccc(Br)o3)no2)cc1	4µM*[single pt active]	14%	-11%	>57
Cc1ccc(S(=O)(=O)Cc2ccc(C(=O)N3CCCCCC3)o2)cc1	49%	15%	-8%	>57
Cc1n[nH]c(C)c1S(=O)(=O)N(CC(=O)N1CCc2ccccc21)c1ccc(C(C)C)cc1	4µM*[single pt active]	11%	6%	>57
CC1CCN(S(=O)(=O)c2ccc(NC(=O)Cn3nnc(-c4ccccc4)n3)cc2)CC1	-13%	-6%	?	>57
N#CC1=C2SCN(c3ccccc3)CN2C(=O)CC1c1cccs1 (centres undefined)	-6%	-5%	-13%	>57
O=c1[nH]cnc2scc(-c3cccs3)c12	-10%	-3%	.	>57
COc1ccc(Cn2c(=O)[nH]c3cc(C(=O)NCc4ccc5c(c4)OCO5)ccc3c2=O)cc1	13µM*[single pt active]	-4%	-6%	>57
C[C@@H](CO)NC(=O)[C@H]1C=C2c3cccc4[nH]cc(c34)C[C@H]2N(C)C1	-3%	2%	?	>57
CCNc1ncc2nc(-c3ccc(F)cc3)c(=O)n(CCc3ccccc3)c2n1	-14%	-1%	?	>57
CO/N=C(\C(=O)N[C@@H]1C(=O)N2C(C(=O)O)=C(CSc3nc(=O)c(O)nn3C)CS[C@@H]12)c1csc(N)n1	13µM*	13µM*	1%	>57
COc1ccccc1S(=O)Cc1ccc(C(=O)NCCc2ccc(Cl)cc2)o1 (centres undefined)	73%	11%	2.5µM*	>57
CNC(=O)c1ccccc1	-12%	11%	-1%	.
COc1cccc2cc3c(=O)n(-c4ccccc4)nc-3oc12	3.2µM*[single pt active]	11%	7%	>57
O=C(/C=C\c1ccc(O)c(O)c1)O[C@H]1C[C@@](O)(C(=O)O)C[C@H](O)[C@@H]1O	4%	-2%	?	>57
COCCn1c(=O)c(CCc2ccccc2)nc2cnc(Oc3cccc(Cl)c3)nc21	7%	1%	?	>57
Cc1c(C(=O)N2CCCC2)oc2c1-c1[nH]ncc1CC2	4µM*[single pt active]	10%	6%	>57
Cc1cc2nc(SCC(=O)Nc3nonc3C)c3c(c2cc1C)CCCC3	13µM*	1%	-17%	>57
Cc1ccc(S(=O)(=O)C2(C(=O)NCc3ccc4c(c3)OCO4)CC2)cc1	4µM*[single pt active]	11%	1%	>57
CC(C)(N)C(=O)N[C@@H]1C(=O)N2[C@@H]1SC(C)(C)[C@H]2C(=O)O	0.5µM*	1.3µM*	-3%[8 µM]	>57
CCCOc1nc(N)c(C#N)c(-c2ccccc2F)c1C#N	0%	-3%	7.9µM*	>57
O=c1c(-c2ccccc2)coc2c(CN3CCCC3)c(O)ccc12	-8%	-4%	14%	>57
COc1cc(OC)c(C2CC(=O)N3CN(c4ccccc4)CSC3=C2C#N)cc1OC (centres undefined)	57%	1%	?	>57
CCOC(=O)c1cc2sccc2n1CC(=O)N1c2ccccc2CC1C (centres undefined)	16µM*[single pt active]	0%	10%	>57
SMILES	AmpC nodet inh	AmpC det inh	LT uptake inh	Prx2 Sm inh
Cc1cc(NC(=O)c2cc(-c3cccs3)nc3ccccc23)no1	4µM*[single pt active]	5%	?	>57
COCCNC(=O)CSc1nc2cc(OC)c(OC)cc2c(=O)n1Cc1ccco1	40%	-1%	6%	>57
O=[N+]([O-])c1ccc(CSc2ncnc3c2ncn3[C@@H]2O[C@@H](CO)[C@@H](O)[C@H]2O)cc1	18%	-2%	5%	>57
O=C(Cn1cnnn1)OCC(=O)c1ccc(Cl)s1	13µM*	8%	-6%	>57
O=C(C1CCN(S(=O)(=O)c2cccc3cccnc23)CC1)N1CCCC1	-2%	4%	21%	>57
COc1ccc(-c2nc(CS(=O)CC(=O)NCc3cccnc3)c(C)o2)cc1 (centres undefined)	3.2µM*[single pt active]	9%	0%	>57
Cc1ccccc1Cn1nc(C)c(NC(=O)c2noc3c2CCc2ccccc2-3)c1C	64%	13%	?	?
C[C@@]12CC[C@@H]3[C@H](CCC4=CC(=O)CC[C@]43C)[C@@H]1CC[C@@H]2C(=O)COS(=O)(=O)c1ccc(Br)cc1	10%[5.75 µM]	-3%[5.75 µM]	-5%[8 µM]	>57
N#Cc1c(N2CCCC2)nc(N)c2c(N)nc(N3CCCC3)cc12	51%	8%	-15%	>57
COc1ccccc1CNc1ncncc1-c1ccccc1C(F)(F)F	30%	12%	-2%	>57
CC(=O)N1CCC2(CCCN(C(=O)Nc3cccc(F)c3)C2)CC1	10%	0%	?	>57
CN(C)C(=O)N1CCC(C(=O)NCc2ccccc2Cl)CC1	-14%	-3%	-7%	>57
CN1c2cc3c(cc2N=C(c2ccc(C(=O)O)cc2)c2ccccc21)C(C)(C)CCC3(C)C	.	.	10µM*	.
C[N+](C)(C)/N=C\c1ccc(O)c(O)c1	6%[5.75 µM]	-3%[5.75 µM]	?	>57
CCOC(=O)N1CCN(c2c(NCCCOC(C)C)c(=O)c2=O)CC1	4µM*[single pt active]	8%	-14%	>57
Cc1nnc(NC(=O)NC(C)N2C(=O)C3C4C=CC(C4)C3C2=O)s1 (centres undefined)	-12%	-5%	-7%	>57
CC(C)C[C@H]1C(=O)N2CCC[C@@H]2[C@]2(O)O[C@](NC(=O)[C@H]3C=C4c5cccc6[nH]cc(c56)C[C@H]4N(C)C3)(C(C)C)C(=O)N12	106%	0%	?	>57
Cc1c(O)ccc(C(=O)COc2ccccc2F)c1O	-9%	6%	10µM*	>57
COc1ccc(C[C@@H](N)c2ccc(OC)cc2)cc1	7%[5.75 µM]	-3%[5.75 µM]	6%[8 µM]	>57
O=c1oc2ccccc2c(O)c1/C=N/c1nc(-c2ccc(O)c(O)c2)cs1	-26%[5.75 µM]	-6%[5.75 µM]	-27%[8 µM]	.
COc1ccc(Br)cc1C1CC(=O)N2CN(Cc3ccccc3)CSC2=C1C#N (centres undefined)	2µM*	9%	?	>57
CC(CN1CCCCC1)OC(=O)c1ccc2c(c1)OCO2 (centres undefined)	-10%	-1%	-3%	>57
COc1ccc(C2CC(c3cccc(C)c3)n3nc(N)nc3N2)cc1 (centres undefined)	4µM*[single pt active]	11%	-3%	>57
Cc1ccc(Cn2c(SCC(=O)Nc3cc(C)on3)nc3ccccc3c2=O)cc1	13µM*[single pt active]	-1%	11%	>57
O=C(O)c1cc(=O)c2ccc(Cl)cc2[nH]1	-2%	0%	?	>57
CN(C)CCNC(=O)c1ccc(CS(=O)(=O)c2c(Cl)cccc2Cl)o1	10%	4%	-22%	>57
CCCS(=O)(=O)c1nnnn1-c1cccc(OC)c1	-8%	-7%	3.2µM*	>57
